Laboratory results published in PubChem BioAssay AID690 (Sanford-Burnham Center for Chemical Genomics, 2007).
About 80 (0.08%) of roughly 96,000 compounds were called active. No rule for the calls is given here. Not all results are given here. Measured potencies and affinities stand elsewhere.

Each compound was assayed against Alkaline phosphatase, placental type (Homo sapiens) (UniProt P05187) (assay: inhibition of human placental alkaline phosphatase – biochemical, luminescence, HTS (AID 690)). Conditions: purified PLAP, luminescent substrate; at 20 µM; stronger effect = higher value.
Alkaline phosphatase, placental type (Homo sapiens), sequence (P05187 whole entry, looked up): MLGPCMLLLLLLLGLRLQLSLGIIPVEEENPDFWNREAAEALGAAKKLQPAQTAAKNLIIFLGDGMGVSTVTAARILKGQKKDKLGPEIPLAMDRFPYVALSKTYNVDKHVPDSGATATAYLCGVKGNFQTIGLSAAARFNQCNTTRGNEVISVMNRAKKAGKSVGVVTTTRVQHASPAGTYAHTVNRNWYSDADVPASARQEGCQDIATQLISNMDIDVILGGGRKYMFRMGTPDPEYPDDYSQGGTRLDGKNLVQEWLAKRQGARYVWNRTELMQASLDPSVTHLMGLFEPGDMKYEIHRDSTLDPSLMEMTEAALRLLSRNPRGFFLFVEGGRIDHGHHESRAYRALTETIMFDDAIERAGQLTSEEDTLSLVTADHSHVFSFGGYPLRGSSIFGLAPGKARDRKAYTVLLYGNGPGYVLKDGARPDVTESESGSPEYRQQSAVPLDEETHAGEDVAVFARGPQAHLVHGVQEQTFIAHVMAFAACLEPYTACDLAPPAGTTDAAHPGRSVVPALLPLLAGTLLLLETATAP

inhibition, inactive:
CN(C)c1ccc(/C=C/c2cc[n+]([O-])cc2)cc1 5.5%, C[n+]1ccc(/C=C/c2ccc(Br)cc2)cc1 33.9%, CN(C)c1nc(C(=O)NN)nc(N(C)C)n1 21.7%, CC1=C(/C=C/C(=O)O)C(C)(C)CCC1 -32.1%, O=C(COC(=O)c1ccc(Cl)c(S(=O)(=O)N2CCCC2)c1)NC1CCCC1 -44.5%, CCn1cc(/C=C(/C#N)S(=O)(=O)c2ccccc2)cn1 -12.8%, N#C/C(=C\c1ccc[nH]1)S(=O)(=O)c1ccccc1 -3.2%, Cc1ccc(S(=O)(=O)N[C@@H](CC(C)C)C(=O)NCc2ccco2)cc1 18.5%, CC1(C)OC(=O)C(=CNc2ccc(F)cc2)C(=O)O1 19.1%, O=C(Nc1ccc(F)cc1)c1ccccc1CC[N+](=O)[O-] 8.4%, Cc1cc(C)nc(NN2C(=O)/C(=C/c3ccccc3)SC2=S)n1 12.4%, COc1ccccc1/C=C1\SC(=S)N(Nc2nc(C)cc(C)n2)C1=O 0.7%, Cc1cc(C)n2nc(SCc3cc(=O)oc4cc(C)c(C)cc34)nc2n1 -31.2%, CC1(C)C(=O)Nc2ccccc2N1C(=O)COC(=O)CCSc1ccccc1 6.2%, COc1ccccc1-n1cnc(N)c1C(=O)c1ccccc1 4.4%, Cc1ccc(N2CCN(C(=O)c3ccccc3Br)CC2)c(C)c1 -48.2%, CCOC(=O)c1c(-n2c(C)cc(C=O)c2C)sc2c1CCCC2 -34.6%, CCOC(=O)c1c(N2C(=O)Nc3cc(Cl)c(Cl)cc3N2O)sc2c1CCCCC2 -30.1%, CCOC(=O)Nc1sc(C)nc1-c1ccccc1 5.8%, COC(=O)C1=C(C)N=C2SC(C)C(=O)N2C1c1cccc(F)c1 (centres undefined) -3.9%, CCOc1ccc(OCC)c(NS(=O)(=O)c2cccc3nsnc23)c1 -1.4%, Cn1c(C(=O)NCCN2CCOCC2)cc2sccc21 11.3%, COC(=O)c1ccc(/C=C/C(=O)c2ccc(OC)c(OC)c2)cc1 5.6%, COC(=O)c1ccc2nc(C)c(C)nc2c1 8.5%, COC(=O)c1ccc2c(c1)C(C)(C)C(/C=C/c1ccc(OC)c(OC)c1OC)=[N+]2C -29.3%, COC(=O)c1ccc(/C=C/C(=O)c2ccc(OC)cc2)cc1 15.1%, O=C(CCCCCN1C(=O)c2ccccc2C1=O)Nc1ccc(S(=O)(=O)N2CCCCC2)cc1 8.2%, c1ccc(Cc2nn3c(Cn4nnc5ccccc54)nnc3s2)cc1 15.9%, COc1ccc(CCNC(=O)C2CC(=O)N(C3CCCC3)C2)cc1OC (centres undefined) -44.7%, Cc1cc(=O)n2c(ccc3ccccc32)c1C#N 8.7%, CCC(C)(C)NC(=O)C(c1cccs1)N(CC1CCCO1)C(=O)Cn1nnc2ccccc21 (centres undefined) -0.8%, Cc1cc(C)cc(NC(=O)CSc2nnc(-c3ccccc3)n2N)c1 -9.3%, Nc1c(-c2ccc(Cl)cc2)cnn1-c1cccc([N+](=O)[O-])c1 2.9%, COc1ccc(C(=O)O/N=C(\C)c2ccccc2)cc1 2.4%, c1ccc(Nc2cc(Nc3ccccc3)[nH]n2)cc1 11.7%, c1ccc(Nc2ccccn2)cc1 4.3%, Cc1cc(-c2ccccc2)n2nc(C)c(C#N)c2n1 -0.5%, C=CCOC(=O)C1=C(C)NC(=O)NC1/C=C/c1ccccc1 (centres undefined) 16.7%, O=C(Cn1ccc2ccccc2c1=O)NCCC(=O)NC1CCN(Cc2ccccc2)CC1 -48.7%, O=C(N1CCOCC1)N1CCC(n2nnc3cc(F)ccc32)CC1 -19.8%, O=C(NCc1ccccc1)c1ccc(-c2ccc(F)cc2)o1 3.6%, COc1ccc(-c2nc(-c3ccc(Br)o3)no2)cc1OC -40.2%, COc1ccc(-c2noc(-c3ccc(Br)o3)n2)cc1OC 29%, Cc1ccc(CNC(=O)c2ccc(C#CC(C)(C)O)s2)cc1 20.2%, O=C(CNS(=O)(=O)/C=C/c1ccccc1)OCC(=O)N1CCC(Cc2ccccc2)CC1 -18.3%, c1ccc(-n2ncc3c2ncn2nnnc32)cc1 -8.9%, Cc1nc2c3cnn(-c4ccccc4)c3ncn2n1 41.1%, CC(C)C1N=C2c3ccccc3N=C(SCC#N)N2C1=O (centres undefined) -3.7%, CC(C)C1N=C2c3ccccc3N=C(SCC(=O)NCCc3ccc(S(N)(=O)=O)cc3)N2C1=O (centres undefined) -3.1%, CCn1c(CSc2nc3ccccc3s2)nnc1SCC(=O)c1ccc(O)cc1O -26.1%, COc1ccc(-n2nnnc2SCC(=O)c2cccc(OC)c2)cc1 8.8%, CCOC(=O)CNC(=O)CSc1nnc(-c2ccccc2OC)n1CC -10.2%, C=CCn1c(SCC(=O)c2ccc(OC)cc2)nnc1-c1cc2cccc(OC)c2o1 21.9%, CCn1c(SCC(=O)C(C)(C)C)nnc1-c1ccccc1OC 5.6%, C=CCn1c(SCC(=O)Nc2ccc3c(c2)OCO3)nnc1-c1ccccc1OC -54.3%, COc1ccc(-n2nnnc2SCC(N)=O)cc1 20.8%, CCn1c(CSc2nc3ccccc3s2)nnc1SCC(=O)c1ccc(Cl)cc1 -26.1%, COc1ccc(CNc2n[nH]c(NCc3ccc(OC)c(OC)c3)n2)cc1OC -86.4%, O=C(CC1(O)C(=O)Nc2ccccc21)c1cccnc1 (centres undefined) 26.9%, COc1cc2c(cc1NC(=O)CSc1nnnn1-c1ccccc1)oc1ccccc12 21.8%, CCc1ccc(C(=O)COC(=O)C(Cc2ccccc2)NC(=O)c2ccc(Cl)cc2)cc1 (centres undefined) -8.9%, CCc1ccc2nc3c(c(C(=O)O)c2c1)CCC3 7.8%, Cc1ccc(S(=O)(=O)N2CCC(=O)N2)cc1 -17.1%, CCCc1nc(NCc2ccccn2)c2nnn(Cc3ccccc3F)c2n1 -1.1%, COc1ccc(NC(=O)Cc2cccs2)c(OC)c1 9.5%, O=C(Cc1n[nH]c(=O)[nH]c1=O)N/N=C/c1ccccc1 -5.4%, CCn1c(SCC(=O)c2ccc(O)c(O)c2)nnc1-c1ccc(C)cc1 -7.9%, CCn1c(SCC(=O)O)nnc1-c1ccccc1 -9.1%, Cc1ccccc1CSc1nccn1-c1ccccc1 19%, COc1ccc(-c2nnc3n2N=C(c2cccc(Br)c2)CS3)cc1OC 7.3%, COc1ccc(C2=Nn3c(nnc3-c3ccco3)SC2)cc1 -72.6%, COc1cccc(C2=Nn3c(nnc3-c3ccccc3O)SC2)c1 -37.4%, COc1ccc(C2=Nn3c(nnc3-c3ccco3)SC2)cc1OC 14.5%, CCOC(=O)CC1C(=O)NCCN1C(=O)c1cccc(C(F)(F)F)c1 (centres undefined) 4.8%, COc1ccc(S(=O)(=O)NCC(=O)N(CC(=O)NCC2CCCO2)c2cc(C)ccc2C)cc1 (centres undefined) -64.9%, Cc1cc2nc(C3CCN(Cc4nnnn4Cc4ccccc4)CC3)[nH]c2cc1C -140%, Cc1ccc(Cn2nnnc2CN2CCC(c3nc4ccc(Cl)cc4[nH]3)CC2)cc1 -87.9%, COCCCNC(=O)CCn1c(=O)c2ccccc2n(CC(=O)Nc2cc(Cl)ccc2C)c1=O 7.1%, Cc1c(O)ccc(C(=O)COc2ccccc2F)c1O 8.2%, C=CCNc1ncnc2ccccc12 7.5%, Cc1ccc(N2Cc3ccccc3OC(C)C2=O)cc1 (centres undefined) -23.8%, Cc1cn2c(-c3cccnc3)nnc2s1 3.7%, CCCn1c(=O)[nH]c(=O)c2c1nc(-c1ccc(OC(F)F)cc1)n2CCN1CCOCC1 12.5%, CCCc1[nH]nc2c1C(c1cc(OC)cc(OC)c1)C(C#N)=C(N)O2 (centres undefined) -45.4%, COCc1[nH]nc2c1C(c1ccc(OC)c(OC)c1)C(C#N)=C(N)O2 (centres undefined) -0.8%, COCc1[nH]nc2c1C(c1ccc(OC)cc1)C(C#N)=C(N)O2 (centres undefined) 6.1%, CCCc1[nH]nc2c1C(c1cccc(OC)c1)C(C#N)=C(N)O2 (centres undefined) -46.3%, CC(=O)N(C)c1ccc(NC(=O)/C=C/c2ccccc2Cl)cc1 0.9%, CCC1=C(OC(=O)c2ccccc2)C(C)(C)C(c2ccccc2)OC1=O (centres undefined) 22.6%, CC1=C(C(N)=O)C(c2ccncc2)n2nc(-c3ccccc3Cl)nc2N1 (centres undefined) 8.9%, CCOC(=O)c1ccc(CNC(=O)Cn2nnc(-c3ccc(C)cc3)n2)o1 1.5%, COC(=O)c1ccc(C)c(NC(=O)Cn2cnc3ccccc3c2=O)c1 5.9%, CCN=c1scc(-c2ccco2)n1/N=C/c1ccc(OC)c(O)c1 -2.2%, CCN=c1scc(-c2ccco2)n1/N=C/c1ccc(O)cc1 -11.5%, CCc1ccc(CN2CCN(S(=O)(=O)Cc3ccccc3)CC2)cc1 11.5%, CC(=O)Nc1ccc(-c2cc3ccccc3o2)cc1 0.5%, Cc1ccccc1C(=O)c1cccn1CC(=O)NCC1CCCO1 (centres undefined) -11.1%, COc1ccc(/C=C2\N=C3CCCCCN3C2=O)cc1OC -6.1%, COc1cccc(/C=C2\N=C3CCCCCN3C2=O)c1 2.1%
